Hits are enriched below; roughly 1.8% of the tested compounds scored in any of these assays.
F508del corr: CFTR F508del correction in bronchial cells; CFBE cells, YFP halide quenching; stimulated with forskolin plus potentiator P3; % fluorescence drop versus neutral controls; activity (quench increase), % at 7.58 µM; 350,000 tested, 0.36% active;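 active = mean added fluorescence quench of at least 8% versus neutral control, with both replicates also reaching 8%; inconclusive = only one of the mean or replicate conditions met; inactive = mean below 8% and not both replicates reaching 8%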;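 also: cells transiently co-express mutant CFTR-F508del with the halide-sensitive YFP; corrector assay measuring rescue of mutant channel to the surface after 24 h compound exposure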
EWS-Fli inh: EWS/Fli transcriptional activity inhibition. AID 651661. A673 NR0B1-luciferase reporter, viability-normalised. inhibition, % at 12.6 µM. 350,000 tested, 0.67% active;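 active = mean inhibition of at least 50% after viability correction, with every replicate also passing that limit; inconclusive = mean reaches 50% but only one of two replicates passes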;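 also: firefly luciferase signal divided by Alamar Blue viability fluorescence both relative to DMSO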
PAX8 reporter: lowers PAX8-driven luciferase in RMG-I cells; RMG-I TPO-luciferase reporter, SteadyGlo, 24 h; 360,000 tested, 1.2% active; inhibition, % at 12.6 µM;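 active = mean replicate inhibition at least 60% with every replicate also reaching 60%; inconclusive = only one of the two criteria is met; inactive = mean below 60% and not all replicates reaching 60%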;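 also: luciferase light reporting Pax8 driven TPO promoter activity; plate controls were median of neutral control wells for no effect and mitoxantrone controls for full effect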
LGR2 inh: Drosophila LGR2 receptor signaling inhibition | 380,000 tested, 0.35% active | AID 720647 | HEK293 LGR2, CRE-luciferase, bursicon-stimulated, 4 h | inhibition, % at 9.99 µM;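 active = drop in luminescence signal, shown as inhibition above about 50% in the replicate tests, limit read from the data, passing the limit was not always enough; inconclusive = probably only some replicates passing the limit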;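 also: agonist challenge used bursicon conditioned medium at about half maximal strength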
Numbers without * were called inactive; ? = inconclusive; nt = not tested or not shown; ! = a repeat was not active.

SMILES | F508del corr | EWS-Fli inh | PAX8 reporter | LGR2 inh
CCCCCC(CC(=O)NO)C(=O)NC(C(=O)N1CCCC1CO)C(C)C (configuration not stated) | 3 | -10 | 90* | nt
CC1=C[C@@H](C)[C@@H](c2ccccc2)OC1=O | 1 | 2 | -8 | nt
CC(C)NC(=O)N(C)C[C@H]1Oc2ccc(NC(=O)Nc3ccc(C(F)(F)F)cc3)cc2CC(=O)N([C@H](C)CO)C[C@H]1C | 2 | 7 | 9 | -1
CCC(=O)N1CCN(c2ccc(NC(=O)c3ccc([N+](=O)[O-])o3)cc2)CC1 | 2 | 54* | 90* | 5
COc1cc(-c2c(-c3cc(OC)c(OC)c(OC)c3)noc2C)ccc1F | -3 | 66* | 88* | -28
N#C[C@@H]1[C@H](c2ccc(C#Cc3ccccc3F)cc2)[C@H](CO)N1C(=O)C1CCCC1 | 4 | 1 | 40 | 22
COc1ccc(S(=O)(=O)Nc2ccc3c(c2)C(=O)N([C@@H](C)CO)C[C@@H](C)[C@@H](CN(C)Cc2ccc(C(=O)O)cc2)O3)cc1 | 2 | -2 | nt | -14
CC(C)c1ccc(/C=C/C(=O)Nc2nncs2)cc1 | nt | 18 | -106 | 64*
COc1ccc(CCNC(=O)COC(=O)c2cccs2)cc1 | -1 | -1 | 83* | -4
C[C@@H]1CN([C@@H](C)CO)C(=O)Cc2cc(NS(=O)(=O)c3ccc(Cl)cc3)ccc2O[C@H]1CN(C)Cc1ccc(-c2ccccc2)cc1 | 3 | 34 | 69* | -17
Cc1cccc(OCC(=O)NNC(=O)c2ccc3nc[nH]c3c2)c1 | 17* | -2 | -7 | -7
COc1cccc(S(=O)(=O)N(C)C[C@@H]2Oc3cc(C4=CCCC4)ccc3S(=O)(=O)N([C@H](C)CO)C[C@H]2C)c1 | 11* | 22 | 44 | 15
CCCCn1c(=O)[nH]c(=O)c2c1nc(Cn1ncc(Cl)c(Cl)c1=O)n2CCC | -2 | 46 | 97* | 24
O=C(C[C@@H]1CC[C@@H]2[C@H](COC[C@H](O)CN2Cc2ccc(Oc3ccccc3)cc2)O1)N1CCN(c2ccccc2)CC1 | 8.9* | 7 | 62* | 20
CCc1ccc(N2CC(C(=O)Nc3ccccc3N3CCCC3)CC2=O)cc1 (configuration not stated) | 9.2* | 4 | nt | 13
COC(=O)c1cc(NC(=O)CSc2nc(C)cc(=O)[nH]2)cc(C(=O)OC)c1 | -2 | -2 | nt | 9
CCOc1ccccc1NC(=O)Nc1ccc2c(c1)OCO2 | 2 | -46 | -24 | -16
FC(F)(Cl)c1nnc2ccc(Cl)nn12 | 1 | -8 | 74* | 11
CNC1=C(N(C(C)=O)c2ccc(Br)cc2)C(=O)c2ccccc2C1=O | nt | nt | 105* | 13
COc1cccc(S(=O)(=O)N(C)C[C@@H]2OCc3ccccc3-c3c(n(C)c4ccccc34)C(=O)N([C@@H](C)CO)C[C@@H]2C)c1 | -3 | 7 | 82* | 14
Cc1ccc(C)c(N2CCN(C(=O)CCS(=O)(=O)c3ccc4c(c3)NC(=O)C(C)S4)CC2)c1 (configuration not stated) | 1 | nt | 62* | 17
CC1(C)C(C=C(Cl)Cl)C1C(=O)Nc1ccc([N+](=O)[O-])cc1 (configuration not stated) | -3 | 4 | 99* | 29
C[C@@H]1CN([C@@H](C)CO)C(=O)c2cccc(NS(=O)(=O)c3ccc(F)cc3)c2O[C@H]1CN(C)Cc1ccc(-c2ccccc2)cc1 | -1 | 38 | 78* | -4
CCCCC(=O)NC(c1ccc(Cl)cc1)c1ccc2cccnc2c1O (configuration not stated) | 2 | 37 | 73* | 48
NC(=O)c1ccc(-c2ccc(N3C(c4ccsc4)=Cc4ccc(F)cc4C3CC(=O)c3ccco3)cc2)cc1 (configuration not stated) | -4 | 17 | 52 | -2
SMILES | F508del corr | EWS-Fli inh | PAX8 reporter | LGR2 inh
O=C(Nc1ccccc1F)N1CCCCN2[C@H](C1)[C@H](c1ccc(/C=C/c3ccccc3)cc1)[C@@H]2CO | -2 | -3 | 39 | 12
O=C(NC1CCCCC1)C(c1cccnc1)N(C(=O)CCl)c1ccccc1Cl (configuration not stated) | 7 | 48 | 101* | 13
CCCCn1c(-c2ccsc2)nc2c1c(=O)[nH]c(=O)n2CCC | nt | nt | 6 | nt
COc1ccc(C[C@H]2CCn3cc(nn3)COC[C@@H](CC(C)C)NC2=O)cc1 | nt | 2 | 0 | 6
CCCNC(=O)c1ccc2c(=O)c(O)c(-c3ccc(C)cc3)[nH]c2c1 | 4 | 11 | 50 | 15
CCOCCCNC(=O)c1cc2c(=O)n3cccc(C)c3nc2n1C | 2 | 52* | 15 | 17
COc1ccc(S(=O)(=O)N(C)C[C@@H]2Oc3ccc(NC(=O)Nc4ccc(C(F)(F)F)cc4)cc3CC(=O)N([C@H](C)CO)C[C@@H]2C)cc1 | 0 | 44 | 78* | 11
Cc1ccc(C)c(-n2c3nc(=O)[nH]c(=O)c-3cc3cc([N+](=O)[O-])ccc32)c1 | -2 | 70* | 34 | 26
O=C(CCCN1C(=O)/C(=C/c2cccs2)SC1=S)Nc1cccc(O)c1 | 1 | 12 | 67* | -1
O=C(C[C@H]1C=C[C@@H](NC(=O)CCN2CCCCC2)[C@H](CO)O1)Nc1nccs1 | -2 | 2 | 2 | 7
COc1ccc(C(=O)NC(CO)c2nnc(SCc3ccc(Cl)c(Cl)c3)n2C)cc1 (configuration not stated) | nt | nt | nt | -6
COc1ccc(-c2c[n+](CC(=O)c3cccs3)c3n2CCC3)cc1 | 0 | 9 | 15 | -5
C[C@@H]1CCCCO[C@H](CN(C)CC2CC2)[C@H](C)CN([C@@H](C)CO)C(=O)c2cc(NS(=O)(=O)c3ccc(Cl)cc3)ccc2O1 | 3 | 3 | 7 | 10
C[C@@H]1CCCCO[C@H](CN(C)Cc2ccccc2)[C@H](C)CN([C@H](C)CO)C(=O)c2cc(NC(=O)Nc3ccc(C(F)(F)F)cc3)ccc2O1 | ? | 27 | 107* | 11
O=C(C=C=Nc1ccccc1)C(=O)N=C=Cc1ccccc1 | -7 | 7 | 80* | 21
CCOc1ccccc1N1CCN(C(=O)c2cc3ccccc3cc2OC)CC1 | 17* | 59* | 42 | 6
C[C@H](CO)N1C[C@H](C)[C@H](CN(C)S(=O)(=O)c2ccc(Cl)cc2)OCCCC[C@H](C)Oc2ccc(NS(=O)(=O)c3cccs3)cc2C1=O | 0 | 6 | 67* | 42
CC1=NN(c2cccc(C(=O)O)c2)C(=O)/C1=C\C=C/c1ccccc1 | 1 | 46 | 2 | ?
O=C(c1ccccc1)N1CCN(C(=O)N2CCOCC2)CC1 | nt | nt | 3 | nt
C/C=C/c1ccc([C@H]2[C@@H](CO)N3C(=O)CN(C(=O)c4cccc(F)c4)C[C@@H]23)cc1 | 0 | nt | nt | 10
CO[C@H]1CN(C)C(=O)c2ccc(NC(=O)Nc3ccc(Cl)c(Cl)c3)cc2OC[C@H](C)NC[C@H]1C | nt | 5 | 45 | 13
COc1ccc(CN(C)C[C@@H]2OCCCC[C@@H](C)Oc3ccc(NC(=O)Nc4cccc5ccccc45)cc3C(=O)N([C@@H](C)CO)C[C@@H]2C)cc1 | 1 | -2 | 3 | 1
Nc1cc(=O)nc(SCC(=O)Nc2ccccc2Cl)n1-c1ccccc1 | -1 | 7 | 0 | 12
C[C@H](CO)N1C[C@H](C)[C@@H](CN(C)Cc2ccc(C(=O)Nc3ccccc3N)cc2)Oc2c(NS(=O)(=O)c3ccccc3)cccc2C1=O | 1 | -7 | 6 | 10
CC(OC(=O)CCN=C1NS(=O)(=O)c2ccccc21)C(=O)Nc1ccc(F)cc1Cl (configuration not stated) | 1 | -1 | -10 | -7
COC(=O)C1=CN(c2ccc(F)cc2)C(N)=C(C#N)C1c1cccc(F)c1 (configuration not stated) | 0 | 24 | 18 | 7
Cc1ccc(S(=O)(=O)N2CCOCC2)cc1NC(=O)CSc1n[nH]c(N)n1 | 18* | 6 | -6 | 11
COc1cc(C(=O)Nc2ccc3nc(N4CCN(C)CC4)cc(C)c3c2)cc(OC)c1OC | 3 | -4 | 1 | 21
Cc1nc2cc(Cc3ccccc3)ccc2o1 | -8 | -7 | 5 | -8

Screens as filed in PubChem.
